Inconclusive results are not listed. Where a call stands in place of a potency, no number is given. Calls of active or inactive are those of the source. The call rests on the fitted dose curve; in most records, active means well fitted inhibition curve with a large enough effect; inconclusive means small, poorly fitted or top-dose-only effect; inactive means flat fitted curve, though single readings scatter.

The test system of the assay is CRL-7250. Description: qHTS assay to identify novel small-molecules to repurpose for Merkel cell carcinoma treatment (AID 1296009). Further: nearly all actives have a fitted effect of over 60% in size. Conditions: MCC and control cell lines, CellTiter-Glo viability, 72 h; series mostly up to 92 µM. In short, it runs like this: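 Cells were incubated with compound for 72 hr at 37 degree celsius before CellTiter-Glo addition. Luminescence was normalized with no-cell wells as full cytotoxicity and DMSO as baseline.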
On the technique in general: qHTS replaces the single test concentration by a dilution series.
In the case of `C[C@H]1CC[C@@]2(OC1)O[C@H]1CC3C4CC[C@H]5C[C@@H](O)CC[C@]5(C)C4=CC(=O)[C@]3(C)[C@H]1[C@@H]2C` (stereo not given in full), the Potency entry was “inactive”. Consider `CC(=O)N[C@H]1[C@H](O[C@H]2CC[C@@]3(C)C(CC[C@]4(C)C3CC=C3C5CC(C)(C)CC[C@]5(C(=O)O)[C@H](O[C@@H]5O[C@H](CO)[C@@H](O)[C@H](O)[C@H]5O)C[C@]34C)C2(C)C)O[C@H](CO[C@@H]2OC[C@H](O)[C@H](O)[C@H]2O[C@@H]2OC[C@@H](O)[C@H](O)[C@H]2O)[C@@H](O)[C@@H]1O` (stereo not given in full), for which the outcome is “inactive [at 9.27 µM]”. As to `O=C(OC(C(F)(F)F)C(F)(F)F)N1CCN(Cc2cccc(Oc3ccccc3)c2)CC1`, the Potency result is “inactive”. As for `O=C(Cc1ccc(Cl)cc1)Nc1cnccc1C(=O)O`, the Potency entry was “inactive”. On the same count and under the same terms, the result for `CCC(C)C(=O)OC[C@H]1O[C@H](O[C@H]2O[C@H](CO)[C@@H](O)[C@H](O)[C@H]2O)[C@H](O)[C@@H](O)[C@@H]1O` (stereo not given in full) reads “inactive”; that for `COc1cc(/C=C/C(=O)O[C@H]2[C@@H]3C=CO[C@@H](O[C@@H]4O[C@H](CO)[C@@H](O)[C@H](O)[C@H]4O)[C@@H]3[C@@]3(CO)O[C@@H]23)ccc1O`, “inactive”.

As to `C=C(C(=O)OC)C1C(O)CC2(C)C(=O)CCC(O)(CO)C2C1O` (stereo not given), the Potency result was “inactive”. Take `COc1cc(C)c(C(=O)O[C@@H]2[C@H](O)[C@@H](CO)O[C@H]2n2ccc(=O)[nH]c2=O)c(OC)c1`: the Potency entry was “inactive”.

Turning to `COc1cccc(C(=O)N2CCN(C(=O)COc3cccc(C)c3)CC2)c1OC`, the Potency result is “inactive”. On the same count and under the same terms, to `CNC(C)C(=O)NC(C(=O)N1CCCC1C(=O)Nc1cccc2ncccc12)C(C)C` (stereo not given) belongs “inactive”.

The record behind these values is PubChem BioAssay (NCATS).
